Shiga toxin inh: Shiga toxin inhibition; hit rate 9.2% among 290,000; Vero cells, Shiga toxin protein synthesis inhibition reporter; AID 2315; inhibition, % at 38.7 µM; in the data active = inhibition mostly above about 28%, no sharp cut-off; inactive = mostly below about 43%; note: 0% is about no effect
HCV inh: blocks hepatitis C virus | Huh7.5.1 HCVcc-Cre infection, luciferase reporter, 44 h | Potency, µM (top dose mostly 41.8 µM), for the others: at the top dose activity change, negative = inhibition, hits mostly inhibitors | hit rate 3.4% among 340,000; note: potency is the fitted concentration of half-maximal effect; % is set by controls: 0 for no effect and ±100 for the full control effect
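A cell-based infection assay in which seeded cells (1,000 per well) receive test compound after 4 h, are inoculated with HCVcc-Cre at approximately 0.5 moi, and are incubated 44 h before luminescence detection.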
Pf growth 96h: inhibits malaria parasite growth, 96 h; P. falciparum luciferase reporter growth, 96 h; Potency, µM (doses to about 28.7 µM), inactives show at the highest dose activity change, negative = inhibition, usual class: inhibitors; hit rate 6.9% among 320,000; AID 504834; note: potency is the fitted concentration of half-maximal effect; % is set by controls: 0 for no effect and ±100 for the full control effect
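Readout is luminescence from an integrated firefly luciferase in P. falciparum. Red cells, 2% hematocrit and 0.05% parasitemia final, were cultured with compound through two parasite generations (96 hours) at 37 C, 5% CO2.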
Pf growth 48h: P. falciparum growth inhibition at 48 hours (one generation); P. falciparum luciferase growth in erythrocytes, 48 h; Potency, µM (doses to about 28.7 µM), for the others: top-dose activity change, negative = inhibition, actives largely listed as inhibitors; hit rate 5.9% among 310,000; note: potency is the fitted concentration of half-maximal effect; % is set by controls: 0 for no effect and ±100 for the full control effect
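Compounds are pin-transferred into medium, infected erythrocytes (2% hematocrit, 0.1% parasitemia final) are added, and plates sit one parasite generation at 37 C in 5% CO2. Detection reagent is then added and luminescence measured.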
HCMV antiviral: inhibitors of human cytomegalovirus. hit rate 4.5% among 410,000. HFF cells, HCMV-luciferase reporter, 72 h; active compounds read low. activity change, negative = inhibition, % at 57.5 µM; in the data active = activity change below about -60%; inconclusive = no clear call, values can overlap the other calls; inactive = above about -39%; note: % is set by controls: 0 for no effect and ±100 for the full control effect
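Two compound doses tested in HFFs infected with HCMV-luciferase, MOI 1 PFU/cell, 72 h at 37C. Lysate luminescence read with OneGlo; data normalized against buffer-only and 10uM Salinomycin inhibitor controls.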
CHX counter: counter-screen for Shiga toxin inhibitors: cycloheximide protein synthesis inhibition; cell reporter, cycloheximide protein synthesis inhibition counterscreen; max response, %; hit rate 12% among 300,000; in the data active = max response mostly above about 13%, no sharp cut-off; inactive = mostly below about 14%; note: read at 38.3 µM for the half of the compounds with a filed dose; 0% is about no effect
Numbers without * were called inactive; i = inactive; ? = inconclusive; . = no result given; [ ] = another dose, or the depositor's remark. Hits are enriched below; roughly 21% of the tested compounds scored in any of these assays. Unless noted, calls come from the whole dose curve; as a rule, active = well fitted inhibition curve with a large enough effect; inconclusive = small, poorly fitted or top-dose-only effect, or another doubt; inactive = no such curve, though single readings can be large or run the other way.

SMILES | Shiga toxin inh | HCV inh | Pf growth 96h | Pf growth 48h | HCMV antiviral | CHX counter
Nc1ccc2c(c1)C/C(=C/c1ccco1)C2=O | 123* | ? | 274% | 332% | 11 | 56*
OCC(Cc1ccccc1)Nc1c2ccccc2nc2ccccc12 (stereo not drawn) | -7 | -13% | ? | 2.6µM* | -63* | -2
COc1ccccc1NC(=O)c1c(-c2ccc(C)cc2)nnc2ccccc12 | . | . | . | . | 0 | .
CCC[C@H](N[C@@H](C)C(=O)N1[C@@H]2CCCC[C@H]2C[C@H]1C(=O)O)C(=O)OCC | 23 | . | . | . | . | -5
Cc1ccc(NC(=O)NC(=O)N(C(C)C)S(C)(=O)=O)nc1 | -34 | 39% | -1% | 1% | 11 | 14*
Cc1cccc(NC(=O)Nc2cnccn2)c1 | 40 | -11% | -32%[1.15 µM] | 20% | -24 | 18
CCCNC(=S)N1CCN(c2nc(-c3ccc(C)cc3)cs2)CC1 | -2 | 13µM* | ? | -4% | ? | 13*
CCOC(=O)C1=C(C)N=c2s/c(=C\c3cccc(OCC(=O)O)c3)c(=O)n2C1c1ccccc1OC (stereo not drawn) | -6 | 15% | ? | ? | -7 | -2
O=C(NCc1cccc(F)c1)C1CCCN(C(=O)N2CCOc3ccccc32)C1 (stereo not drawn) | . | . | . | . | -27 | .
Cc1ccc(C(=O)ONc2ccc(N=O)cc2)cc1 | 85* | -16% | 42% | 98% | ? | 46*
COc1cc2c(c(OC)c1OC)-c1ccc(NCc3ccccc3)c(=O)cc1C(NC(C)=O)CC2 (stereo not drawn) | . | . | . | . | -80* | .
CCN(C(=O)CSc1nncn1-c1ccccc1)C1CCS(=O)(=O)C1 (stereo not drawn) | . | ? | 27% | 0% | -7 | .
CCN(CC(=O)Nc1cc(Cl)ccc1C)C(=O)c1ccc2c(=O)n3c(nc2c1)CCC3 | . | 19% | -19% | ? | -38 | .
OCCN1CCN(c2nc(-c3ccccc3)c3cc(Cl)ccc3n2)CC1 | -24 | ? | ? | ? | ? | -6
CN1CCN(C(=O)c2ccc(COc3ccc(C(C)(C)C)cc3)o2)CC1 | 65* | -19% | -2% | 2% | 79 | 49*
Cc1cccc(NCc2ccc(O)c3ncccc23)c1 | -7 | 7.1µM* | ? | 6% | -84* | 6
Clc1ccc(CSc2nc3ccncc3[nH]2)cc1 | 51* | -11% | 4.7µM* | . | 68 | 51*
CC(=O)N1c2ccc(C)cc2C(c2ccccc2)CC1C (stereo not drawn) | -4 | 2% | ? | 7.4µM* | 197 | 2
O=C1CC(c2cccc(Cl)c2Cl)c2cc3c(cc2N1)OCCO3 (stereo not drawn) | . | . | . | . | -29 | .
Cc1c(C(=O)OCC(=O)Nc2c(C)n(C)n(-c3ccccc3)c2=O)oc2ccccc12 | 4 | -3% | ? | -3% | 15 | -2
CN(C)C(=O)CCCCCCCCC(=O)N(C)C | -3 | 15% | 2% | 8% | 25 | -2
Cc1cc(/C=C(/C#N)C(=O)Nc2ccccc2)c(C)n1-c1cccnc1 | 51 | ? | ? | 80% | 10 | 43*
CC(=O)Nc1ccc(S(=O)(=O)N2CCN(c3nc(NC4CCCC4)c4ccccc4n3)CC2)cc1 | -19 | 7.9µM* | ? | 2.1µM* | -37 | -6
O=C(C[n+]1cccc2ccccc21)c1ccc(NC(=O)c2ccccc2)cc1 | 13 | -13% | ? | 2.1µM* | -83* | 0
O=C(CN1C(=O)C2CC=CCC2C1=O)Nc1nc(-c2ccc(F)c(F)c2)cs1 (stereo not drawn) | . | 10µM* | . | . | -32 | .
SMILES | Shiga toxin inh | HCV inh | Pf growth 96h | Pf growth 48h | HCMV antiviral | CHX counter
O=C(Nc1ccc2[nH]c(=S)sc2c1)c1ccccc1 | 0 | 8% | 91% | 99% | 55 | 1
Cc1ccc(C(=O)C2Oc3ccccc3C3CC(c4ccc(C)cc4)=NN23)cc1 (stereo not drawn) | 60* | -23% | 40% | ? | ? | 53*
CC1(C)CN=C(NCc2ccccc2)S1 | . | 15% | . | . | 50 | .
CCc1c(C)nc2cc(-c3ccc(OC)c(OC)c3)nn2c1N1CCCC1 | -10 | 1.8µM* | 0% | 13µM* | ? | -1
O=C(CSc1cccc[n+]1[O-])Nc1cc(Cl)ccc1[N+](=O)[O-] | . | -25% | . | . | -11 | .
C=CCN1C(=O)/C(=C/N(C)C)S/C1=N\S(=O)(=O)c1cccs1 | . | . | . | . | 7 | .
Clc1cccc(-c2cc3nc4c(c(NCc5ccco5)n3n2)CCCC4)c1 | 131* | 10µM* | ? | -77% | 95 | 47*
Cc1ccccc1NC(=O)CSC1=Nc2ccccc2C2=NC(CCC(=O)NCc3ccccc3)C(=O)N12 (stereo not drawn) | . | . | . | . | -4 | .
CCS(=O)(=O)Nc1ccc(-c2cn3ccsc3n2)cc1 | . | . | . | . | 34 | .
OC(CC1CC12c1ccccc1-c1ncccc12)(c1ccccc1)c1ccccc1 (stereo not drawn) | -18 | ? | 0.83µM* | . | -19 | 1
O=C1/C(=C\c2ccc(Br)o2)SC(=Nc2ccccc2)N1c1ccccc1 | -27 | ? | 9.3µM* | ? | -12 | 1
COc1cc(OC)cc(-c2cc3nc4c(c(N5CCN(c6ncccn6)CC5)n3n2)CCCC4)c1 | 17 | -30% | 5% | 1.3µM* | 58 | -2
Nc1nn2cc(-c3ccccc3)nc2c2ccccc12 | 70* | ? | 259% | i | 388 | 30*
COc1ccc(-c2ccc3c(c2)S(=O)(=O)c2cccc(C(=O)NCc4cc(C)oc4C(F)(F)F)c2C3=O)cc1OC | . | -11% | . | . | . | .
Cn1cnnc1SCC(=O)Nc1ccc(OCc2ccccc2)cc1 | 90* | 9% | 113% | 72% | 48 | 48*
CCCCCCCCc1nnc(N)s1 | 7 | -10% | 53% | -12% | 28 | 12*
Nc1c(C(=O)Nc2ccccc2Cl)c2ccccn2c1C(=O)c1ccc(Cl)cc1 | . | . | . | . | 12 | .
O=C(Nc1ccc(Br)c(Cl)c1)C1CC1 | 12 | ? | 18% | 10% | -62* | 9
Cc1ccc(C)n1C1C(=O)N(C)c2ccc(Cl)cc21 (stereo not drawn) | . | . | . | . | 19 | .
COc1ccccc1NC(=O)N1CCN(c2ccnc3cc(Cl)ccc23)CC1 | -2 | ? | 2.6µM* | 2.1µM* | -67* | 3
CN(Cc1ccccc1)C(=O)CSc1nc2ccccc2c(=O)n1Cc1ccco1 | 39 | ? | ? | -11% | -80* | 38*
CNC(=S)Nc1cccc([N+](=O)[O-])c1 | -3 | 6% | -20%[5.75 µM] | 24% | -3 | -1
CCOc1ccc(-c2nnc(SCC(=O)NC(C)(C)C)nc2-c2ccc(OCC)c(OC)c2)cc1OC | -4 | ? | ? | 2.3µM* | 77 | -3
O=C(NCC1OCCc2ccccc21)c1cc(COc2c(F)cccc2F)on1 (stereo not drawn) | 49* | ? | 13µM* | 34% | ? | 35*
Cc1ccc(S(=O)(=O)N2CCC(=O)N(CCOC(=O)NCc3ccccc3)CC2)cc1 | -3 | -1%[8.37 µM] | -18% | 10% | 14 | 1
